Screening data: PubChem BioAssay, National Center for Advancing Translational Sciences (NCATS)
KB-3-1 cytotox = kills parental KB-3-1 adenocarcinoma cells; 400,000 compounds, 1.4% hits; KB-3-1 viability, CellTiter-Glo ATP luminescence, 72 h; Potency, µM (top dose mostly 46.1 µM), hits mostly cytotoxic; also: nearly all actives have a fitted effect of over 60% in size
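Screening of KB-3-1 cells (DMEM, 10% FBS, phenol-red free) ran from lowest to highest compound concentration; after 72 h at 37 °C viability was read luminescently and curves fitted.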
TSG101-PTAP inh = blocks PTAP/TSG101 interaction to inhibit HIV-1 budding | Q99816 | Fluorescence polarization, FITC-PTAP peptide / Tsg101 binding | Potency, µM (series often up to 115 µM), hits mostly inhibitors | 340,000 tested, under 10 active; active = well fitted inhibition curve with a large enough effect in the main read-out, with a control signal flat, not every such curve was filed as active; inconclusive = small, poorly fitted or top-dose-only effect, or effect the other way, or a change in a side signal; inactive = no such curve, though single readings can be large or run the other way
Target sequence (Q99816 whole entry, looked up): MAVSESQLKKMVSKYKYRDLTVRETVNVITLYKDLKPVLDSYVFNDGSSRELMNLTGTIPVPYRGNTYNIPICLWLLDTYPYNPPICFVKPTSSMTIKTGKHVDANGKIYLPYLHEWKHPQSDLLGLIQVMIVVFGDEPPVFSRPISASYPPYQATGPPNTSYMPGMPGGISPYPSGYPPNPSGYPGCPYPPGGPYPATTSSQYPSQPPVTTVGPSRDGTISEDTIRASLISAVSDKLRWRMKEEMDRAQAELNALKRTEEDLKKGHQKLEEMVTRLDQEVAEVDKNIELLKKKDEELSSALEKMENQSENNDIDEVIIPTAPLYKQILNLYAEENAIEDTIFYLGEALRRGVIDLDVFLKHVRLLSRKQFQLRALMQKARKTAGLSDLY
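Tsg101 binding domain (10 uM final) was mixed with compound and a FITC-labeled PTAP peptide (50 nM final) in HEPES pH 7.5 buffer with NaCl, Tween 20, EDTA and TCEP; fluorescence polarization was read after 20 min at r.t.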
PINK1 modulator = changes PINK1 expression | PINK1 immunofluorescence, high-content cytometry, 24 h | AID 624263 | Potency, µM (doses to about 76.6 µM), actives largely listed as activators | 410,000 compounds, 0.2% hits; active = well fitted activation curve with a large enough effect; inconclusive = small, poorly fitted or top-dose-only effect; cell line not stated here; also: nearly all actives have a fitted effect of over 65% in size
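Fluorescence from anti-PINK1 antibody, together with nuclear and cell stains, was scanned on a laser-scanning cytometer. Before staining, stable-line cells were incubated 24 hours with compounds at 5 concentrations; primary antibody 12 h at 10 degrees C.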
SW480 rerep = induces DNA re-replication in SW480 colon adenocarcinoma cells; SW480 DNA re-replication, Hoechst DNA content imaging, 48 h; Potency, µM (titrated, usually from 46.1 µM), usual class: activators; 340,000 compounds, 1.8% hits; also: nearly all actives have a fitted effect of over 55% in size
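First, 250 cells per well were seeded. Next, compound or vehicle (23 nL) was pinned in, plates sat 48 hr at 37 C. Finally Hoechst was added for 40 min before fluorescence scanning.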
MCF10A rereplic = induces DNA re-replication in MCF 10a normal breast cells; MCF 10A DNA re-replication, Hoechst nuclear intensity, 48 h; Potency, µM (titrated, usually from 46.1 µM), most hits filed as activators; 350,000 compounds, 2.9% hits; AID 624296; also: nearly all actives have a fitted effect of over 50% in size
KB-V1 cytotox = kills drug-selected multidrug resistant KB-V1 cells; KB-V1 MDR cells viability, CellTiter-Glo, 72 h; Potency, µM (series often up to 46.1 µM), hits mostly cytotoxic; 400,000 compounds, 3.4% hits; AID 1347076; also: nearly all actives have a fitted effect of over 60% in size
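Cells of the MDR subline KB-V1 are plated, dosed with compound at multiple concentrations, and incubated 72 h at 37 degrees C; CellTiter-Glo is then added and luminescence read after 10 min.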
Hits are given with their value; 0 = inactive; ? = inconclusive; - = not tested or not shown; [ ] = another dose, or the depositor's remark. Only some compounds are listed: those with a hit (about 6.8% of all), similar ones and a draw of the others. Unless noted, calls follow the shape of the dose curve; as a rule, active = well fitted curve in the direction sought with a large enough effect; inconclusive = small, poorly fitted or top-dose-only effect, or another doubt; inactive = no such curve, though single readings can be large; an effect the other way counts as inactive or inconclusive.

SMILES	KB-3-1 cytotox	TSG101-PTAP inh	PINK1 modulator	SW480 rerep	MCF10A rereplic	KB-V1 cytotox
COc1cc2c(c(OC)c1OC)-c1ccc(NCc3ccccc3)c(=O)cc1C(NC(C)=O)CC2 (centres undefined)	1.2µM	-	0	-	-	0
CCOc1ccc(CN2CCN(Cc3cc4ccccc4[nH]3)CC2CCO)cc1 (centres undefined)	?	0	0	?	23.1µM	0
Cc1ccc(C(C[N+](=O)[O-])c2c(N)n(C)c(=O)n(C)c2=O)cc1 (centres undefined)	16µM	0	0	0	23µM	?
O=C1NC(=Nc2ccccc2Cl)S/C1=C\c1ccc(C(=O)O)cc1	0	0	0	?	0	0
CNc1nc(N/N=C/c2cc([N+](=O)[O-])ccc2F)nc(Nc2ccccc2)n1	0	0	0	0	?	?
Cc1cc(NC(=O)CC2CCCC2)n(-c2nc3ccccc3[nH]2)n1	?	0	0	0	?	18.4µM
Cc1ccc(-c2cn3nc(N4CCCC(C(=O)NCc5ccc(F)cc5)C4)sc3n2)cc1 (centres undefined)	0	-	0	-	-	0
CCOC(=O)C1CCCN(C(=O)c2ccc(Cn3c(=S)[nH]c4cc(C(=O)OC)ccc4c3=O)cc2)C1 (centres undefined)	0	0	0	?	16.4µM	?
CCOc1ccc(-n2cnc3sc4c(c3c2=O)CCCC4)cc1	0	0	0	0	0	0
CCOC(=O)c1c(C)[nH]c(C(=O)OCC(=O)Nc2cc(Cl)ccc2OC)c1C	0	0	0	?	0	9.2µM
Cc1c(NC(=O)CSc2nnc3c4ccccc4n(CCc4ccccc4)c3n2)c(=O)n(-c2ccccc2)n1C	?	0	0	?	8.2µM	?
N#CC(CO)(Cc1ccc(OC(F)F)cc1)c1nc2ccccc2[nH]1 (centres undefined)	0	0	0	?	0	0
COc1cc([N+](=O)[O-])cc(/C=N/NC(=O)c2cncc(Br)c2)c1O	?	0	0	0	?	?
Cc1cccc(-n2c(Cc3ccccc3)nnc2SCc2ccc([N+](=O)[O-])cc2)c1	?	0	0	0	?	7.3µM
N#Cc1nc(COc2ccccc2F)oc1NCCc1ccccc1	0	0	0	0	23µM	0
COc1ccc(-c2cc(C(=O)Nc3ccc(S(N)(=O)=O)cc3)c3ccccc3n2)cc1OC	0	0	0	5.8µM	8.2µM	0
COc1ccc(NC(=O)c2cccc3c(Br)cccc23)cc1	0	0	0	0	?	0
CCc1nc2ccc(Cc3ccc4nc(CC)[nH]c4c3)cc2[nH]1	?	0	0	3.3µM	0	0
O=C(c1cc(F)cc(F)c1)N1CCC(c2nc(-c3ccc(S(=O)(=O)N4CCCC4)cc3)no2)CC1	-	-	0	-	-	-
COc1ccc(-c2oc(=O)c3cc(OC)c(OC)cc3c2/C=C/c2ccc(OC(C)=O)cc2)cc1	0	0	0	?	?	0
COC(=O)c1ccccc1N/C=C1\CCc2c(c(C)nn2-c2ccccn2)C1=O	0	0	0	0	8.2µM	0
Cc1cc(Cl)ccc1Oc1ccccc1C(=O)CC#N	0	0	0	0	23.1µM	0
O=C(O)Cn1cc(C(=S)N2CCCCC2)c2ccccc21	0	0	0	0	0.58µM	0
Cc1ccc2cc(/C=N/NC(=O)c3ccc(F)cc3)c(Cl)nc2c1	0	0	0	0	0	0
COc1ccccc1S(=O)(=O)Cc1ccc(C(=O)NC2CC2)o1	0	0	0	0	0	?
SMILES	KB-3-1 cytotox	TSG101-PTAP inh	PINK1 modulator	SW480 rerep	MCF10A rereplic	KB-V1 cytotox
O=C1c2cc([N+](=O)[O-])cc3cc([N+](=O)[O-])cc(c23)C(=O)N1c1ccccn1	0	0	0	21µM	?	0
CCOc1ccc(NC(=S)Nc2ccc(OCC)cc2)cc1	0	0	0	?	?	0
CCOc1cc(-c2nnc(NC(=O)C3=COCCO3)o2)cc(OCC)c1OCC	?	0	0	0	0	?
O=C1c2ccccc2C(=O)N1CCc1csc(-c2ccc(F)cc2)n1	0	0	0	0	0	?
CCOc1ccccc1N1CCN(Cc2ccc(OC)c(OC)c2OC)CC1	0	-	0	0	0	18µM
CCc1sc(N2C(=O)C3C4CCC(C4=C(C)C)C3C2=O)nc1-c1ccccc1 (centres undefined)	0	-	0	0	?	12µM
CCOC(=O)c1c(C)[nH]c(C(=O)CSc2nc(C)cc(C)n2)c1C	0	0	0	0	0	?
COCCCNC(=O)C1CCN(C(=O)c2ccc(-n3ccc4ccccc43)s2)CC1	0	-	0	-	-	0
COC1=C/C(=C/c2c(N)n3nc(-c4ccc(C)cc4)sc3nc2=O)C=CC1=O	0	0	0	0	?	0
CCOC(=O)Cc1csc(NC(=O)c2ccc(Br)o2)n1	0	0	0	0	0	0
O=S1(=O)N[C@H](Cc2ccccc2)COc2cc(N3CCC[C@H]3CO)ccc21	0	-	0	-	-	0
COc1ccc(-c2c[n+]3c(n2-c2ccccc2)CCCCC3)cc1	9.2µM	0	0	0	0	0
COc1cc(C(C[N+](=O)[O-])c2c(C)[nH]c3ccccc23)ccc1O (centres undefined)	?	0	0	0	0	?
CCN(CC)c1ccc(/C=C/c2cc(-c3ccccc3)c3ccccc3n2)cc1	0	?	0	15µM	?	0
COc1cc(C2C(C#N)=C(N)OC3=C2C(=O)CCC3)cc2c1OCO2 (centres undefined)	0	0	0	0	0	?
Cc1ccc(S(=O)(=O)O/N=C2\CCCc3ccccc32)cc1	0	0	0	0[9.22 µM]	?	0
O=c1cc(-c2ccc(O)c(O)c2)oc2ccc3ccccc3c12	0	0	0	?	?	18µM
CCc1cc2cccc(C)c2nc1SCC(=O)N1CCN(C(=O)c2ccco2)CC1	0	0	0	0	?	0
Cc1ccc(S(=O)(=O)N2CCN(c3nc(-c4ccc(CN5CCNCC5)s4)nc4ccccc34)CC2)cc1	0	-	0	-	-	0
CCOC(=O)/C=C/C(=O)OCC(=O)Nc1ccc(C)cc1	0	0	0	0	?	0
CCCn1nnnc1NCc1ccccc1OCc1ccc(F)cc1	0	0	0	?	23µM	?
Cc1nn(C(C)(C)C)c(OC(=O)C(C)(C)C)c1Sc1ccccc1	0	-	0	-	-	0
Cc1cccc(-c2noc(CN(C(=O)c3ccc4c(c3)OCO4)C(C)C)n2)c1	0	0	0	0	0	0
CCOC(=O)c1ccc(Nc2nc(=O)c3cccnc3s2)cc1	0	-	0	0	?	6.5µM
Cn1c2ccsc2c2ncn(Cc3ccc(F)cc3)c(=O)c21	0	0	0	0.259µM	?	0
COC(=O)CSc1ncc2c(n1)-c1ccccc1N(Cc1ccccc1C)S2(=O)=O	0	-	0	-	-	0
